This is an account of results in the supplement of paper PMC11482750.

± gives the standard deviation of the averaged measurements.

Compound in this assay: CCCCCC(C)=O [2-heptanone]
Kind of assay: control-subtracted net OSN firing rate; higher = stronger neuronal activation. As to conditions: odorant dilution (vol/vol): 1/100. As to the method: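 Single sensillum recordings from olfactory sensory neurons. The neurons sit in the maxillary palp or antennal sensilla of D. melanogaster (wild type, mutants, or at1 empty-neuron lines expressing Or42a homologs or the A181D S307P mutant) and of four Scaptomyza species. Each odorant was given as a 1 s pulse from 20 µl loaded on filter paper at 1:100 vol/vol, diluted in mineral oil (γ-hexalactone in DMSO). Spikes were counted in a 0.5 s window starting 0.2 s after onset, background was subtracted, the count was doubled, and the mean solvent-control response was subtracted.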
As to S. flava pb1a-like, the “control-subtracted net OSN firing rate” value came out at 104 ± 19 spikes/s.
The result for S. montana pb2b-like reads 8 ± 10 spikes/s.
Turning to Canton-S (D. melanogaster) pb2a, the “control-subtracted net OSN firing rate” value stood at 3.71 ± 7.3 spikes/s.
The result for S. pallida pb1a-like reads 95.7 ± 29 spikes/s.
The result for S. montana pb1a-like reads 64.7 ± 19 spikes/s.
In the case of S. montana pb2a-like, the “control-subtracted net OSN firing rate” value was 7 ± 13 spikes/s.
On to S. hsui pb1a-like, for which the “control-subtracted net OSN firing rate” value amounted to 136 ± 22 spikes/s.
As for S. montana pb3a-like, the “control-subtracted net OSN firing rate” value was 97.3 ± 25 spikes/s.
Turning to S. flava pb1b-like, the “control-subtracted net OSN firing rate” value was -22 ± 27 spikes/s.
The result for S. montana pb3b-like reads -2 ± 6.5 spikes/s; that for Canton-S (D. melanogaster) pb1b, -10 ± 9.1 spikes/s.
With S. pallida pb2a-like, the “control-subtracted net OSN firing rate” value was determined as 7.67 ± 6.6 spikes/s.
The figure for S. hsui pb2b-like is 8.67 ± 16 spikes/s; for S. pallida pb3a-like it is 115 ± 19 spikes/s.
The result for S. flava pb3a-like reads 133 ± 40 spikes/s.
The result for S. hsui pb3a-like reads 148 ± 31 spikes/s; that for Canton-S (D. melanogaster) pb1a, 161 ± 48 spikes/s; that for S. montana pb1b-like, -12.3 ± 22 spikes/s.
For the target S. pallida pb1b-like, the “control-subtracted net OSN firing rate” value was -9 ± 13 spikes/s.
The result for S. flava pb2b-like reads -1 ± 14 spikes/s; that for Canton-S (D. melanogaster) pb3b, 16.3 ± 24 spikes/s; that for S. pallida pb2b-like, 26.3 ± 7.8 spikes/s.
As for Canton-S (D. melanogaster) pb3a, the “control-subtracted net OSN firing rate” value was determined as 5.67 ± 5.5 spikes/s.
In the case of S. hsui pb1b-like, the “control-subtracted net OSN firing rate” value is -8.33 ± 8 spikes/s.
Turning to S. hsui pb3b-like, the “control-subtracted net OSN firing rate” value is -6.67 ± 5.9 spikes/s.
In the case of S. hsui pb2a-like, the “control-subtracted net OSN firing rate” value is 8.67 ± 6.3 spikes/s.
For S. flava pb3b-like, the “control-subtracted net OSN firing rate” value is -8.67 ± 26 spikes/s.
The figure for S. flava pb2a-like is 7.33 ± 3.7 spikes/s; for S. pallida pb3b-like it is -7.67 ± 13 spikes/s.
With Canton-S (D. melanogaster) pb2b, the “control-subtracted net OSN firing rate” value was 0.286 ± 11 spikes/s.
